Data from publication PMC4336329 (PLoS ONE, 2015).
Out of some 310,000 compounds screened, about 14,000 (4.5%) showed an effect of 50% or more. The effect is printed as a negative number. The full list was thinned out, with strong results kept by preference.

Molecular target: human ether-à-go-go-related gene (hERG) potassium channel (human, UniProt Q12809)
Assay: primary screen, population patch clamp on CHO cells stably expressing hERG; higher = less effect of the substance
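Further: peak tail current of the secondary pulse compared with the same well before compound.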

human ether-à-go-go-related gene (hERG) potassium channel, sequence (Q12809 whole entry, looked up): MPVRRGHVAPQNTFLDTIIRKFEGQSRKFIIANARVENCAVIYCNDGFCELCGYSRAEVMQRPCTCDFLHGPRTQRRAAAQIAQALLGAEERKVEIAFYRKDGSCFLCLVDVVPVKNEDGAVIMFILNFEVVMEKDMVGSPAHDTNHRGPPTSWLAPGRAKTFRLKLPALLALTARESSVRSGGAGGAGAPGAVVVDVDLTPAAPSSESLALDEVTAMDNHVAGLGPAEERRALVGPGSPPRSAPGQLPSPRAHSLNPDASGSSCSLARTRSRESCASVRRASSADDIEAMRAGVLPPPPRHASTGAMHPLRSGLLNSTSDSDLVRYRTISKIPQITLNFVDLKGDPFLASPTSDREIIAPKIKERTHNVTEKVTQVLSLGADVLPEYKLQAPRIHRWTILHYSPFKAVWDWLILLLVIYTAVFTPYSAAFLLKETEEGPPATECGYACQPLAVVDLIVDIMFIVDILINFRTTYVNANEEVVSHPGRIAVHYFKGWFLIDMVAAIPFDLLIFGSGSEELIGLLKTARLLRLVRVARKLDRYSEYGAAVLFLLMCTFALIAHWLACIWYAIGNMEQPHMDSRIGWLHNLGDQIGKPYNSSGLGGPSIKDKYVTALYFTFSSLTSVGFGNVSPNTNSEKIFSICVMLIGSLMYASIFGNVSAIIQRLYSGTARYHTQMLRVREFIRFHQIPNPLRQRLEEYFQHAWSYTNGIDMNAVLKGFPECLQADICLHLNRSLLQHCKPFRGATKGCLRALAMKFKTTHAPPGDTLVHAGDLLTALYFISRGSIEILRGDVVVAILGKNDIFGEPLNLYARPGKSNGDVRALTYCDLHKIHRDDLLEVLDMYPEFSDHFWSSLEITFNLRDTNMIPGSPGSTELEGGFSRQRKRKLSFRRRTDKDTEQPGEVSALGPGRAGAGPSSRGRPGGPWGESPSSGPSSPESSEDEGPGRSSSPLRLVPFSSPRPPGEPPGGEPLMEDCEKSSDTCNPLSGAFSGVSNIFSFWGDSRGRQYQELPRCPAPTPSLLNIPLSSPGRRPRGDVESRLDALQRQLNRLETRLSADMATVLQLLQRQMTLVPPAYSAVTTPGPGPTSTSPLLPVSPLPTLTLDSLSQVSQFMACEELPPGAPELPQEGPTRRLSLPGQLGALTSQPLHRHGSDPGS

| Structure (SMILES) | hERG current change (%, negative = inhibition) at 10uM [%] |
| --- | --- |
| Cc1cccc(NC(=O)C2C(c3ccccc3)C2(Cl)Cl)c1 (centres unmarked) | -5.35 |
| COC(=O)C1=C(c2ccc(OC(F)(F)F)cc2)C[C@@H]2CC[C@H]1N2C(=O)NCC1CC1 | -58.6 |
| CC(C(=O)Nc1ccc(S(=O)(=O)N2CCCC2)cc1)N(C)Cc1ccc(F)cc1 (centres unmarked) | -9.91 |
| COc1ccc(OC)c(C2Nc3ccccc3NC3=C2C(=O)CC(C)(C)C3)c1 (centres unmarked) | 15.4 |
| Cn1nc(C(F)(F)F)c(-c2ccccc2)c1NC(=O)CSCC(=O)O | 12.2 |
| Cc1c(Cl)cccc1NC(=O)CN1CCN(CCN=CC2=C(O)CC(c3ccccc3)CC2=O)CC1 (centres unmarked) | -19.9 |
| CCOc1ccc(S(=O)(=O)Nc2cccc(OC)c2)cc1 | -25 |
| CN(C)CCN1C(=O)C2C3C=CC(C3)C2C1=O (centres unmarked) | 20.6 |
| Cc1ccc(NC(=S)N2CCN(CCN3C(=O)c4cccc5cccc(c45)C3=O)CC2)cc1 | -1.29 |
| Cc1cc(=O)oc2cc(OCC(=O)N3CCN(c4ccc(F)cc4)CC3)ccc12 | -53 |
| COc1cccc(CN2CCN(Cc3cc4ccccc4o3)CC2CCO)c1 (centres unmarked) | -10.7 |
| Cc1cccc(/C(N)=N/OC(=O)c2ccc(Br)o2)c1 | 11.7 |
| CCOC(=O)c1sc(=S)n(-c2ccc(Cl)cc2)c1C | -37.4 |
| O=C(NC1CCCCC1)c1cc(-c2cccc(Cl)c2)on1 | 11.7 |
| CC(C)[C@H]1CN=C2N(CCNC(=O)CCC3CCCCC3)[C@H](Cc3ccc(O)cc3)CN21 | -40.2 |
| C#CCOC(=O)c1ccccc1C(=O)O | 7.07 |
| O=C(NCc1ccco1)C12CN(Cc3ccccc3)CC1C(c1ccc([N+](=O)[O-])cc1)=NO2 (centres unmarked) | -70.8 |
| Cc1ccc(C(=O)NCC(=O)OCCOc2cccc(Cl)c2)cc1 | -7.72 |
| C=CCNC(=O)/C(C#N)=C/c1c(N2CCCCCC2)nc2ccccn2c1=O | -59.6 |
| COc1ccc(CN2CCN(C(=O)CC(C)C)CC2)cc1Br | -4.54 |
| Nc1nc(Sc2c([N+](=O)[O-])cc(C(F)(F)F)cc2[N+](=O)[O-])n[nH]1 | 3.04 |
| c1ccc(-c2noc(-c3ccc4ccccc4c3)n2)cc1 | 11.9 |

| Structure (SMILES) | hERG current change (%, negative = inhibition) at 10uM [%] |
| --- | --- |
| CCCCn1c(N)c(N(CCC(C)C)C(=O)C(C)N2C(=O)c3ccccc3C2=O)c(=O)[nH]c1=O (centres unmarked) | 8.31 |
| CCCc1nnc(SCC(=O)N2CCOCC2)n1CC1CCCO1 (centres unmarked) | 23.6 |
| Cn1cc(CN2CCC(n3nccc3NC(=O)Cc3ccccc3)CC2)cn1 | -41.8 |
| CCOc1ccc(CCNC(=O)CSCC(=O)Nc2cccc(C)c2)cc1OCC | -8.35 |
| CCc1nnc(NC(=O)C(=O)NCCOC(=O)c2ccccc2Cl)s1 | 5.68 |
| CCOc1ccccc1NC1=C(Cl)C(=O)N(c2ccc(OC)cc2)C1=O | -10.4 |
| Cc1cccc(C)c1NC(=O)C(NC=O)c1ccc(Cl)cc1 (centres unmarked) | 0.758 |
| COc1ccc(N2Cc3ccccc3C2)cc1Cl | -59.9 |
| N#CCCn1cc(C(=O)Nc2ccccc2Cl)c(-c2ccc([N+](=O)[O-])cc2)n1 | -64.4 |
| O=C(O)CSc1ncccc1C(=O)O | -53.7 |
| Clc1ccccc1N1CCN(Cc2c[nH]c3ccccc23)CC1 | -35.6 |
| Cn1c(=O)n(C)c2cc(NS(=O)(=O)c3ccccc3)ccc21 | 4.09 |
| Cc1ccc(C(=O)N/C(=C\c2cccs2)C(=O)N2CCN(C)CC2)cc1C | -70.6 |
| COc1cnc(-c2ccccc2)nc1Oc1cccc(C)c1C | -0.114 |
| Clc1ccc(CNC2CCN(Cc3ccccc3)CC2)cc1 | -72.7 |
| CCOC(=O)N1CCN(C(=O)c2ccc(NS(=O)(=O)c3ccc(F)cc3)cc2)CC1 | -1.81 |
| CSc1cccc(CN2CCCC(CO)(Cc3cccc(Cl)c3)C2)c1 (centres unmarked) | -29 |
| Cc1cccc(NC(=O)Nc2ccccc2[N+](=O)[O-])n1 | 16.7 |
| CCOc1ccc(CN2CCN(Cc3cc4ccccc4o3)CC2CCO)cc1 (centres unmarked) | -80.4 |
| CCOCCn1c(N2CCCC2)nc2c1c(=O)[nH]c(=O)n2C | 15.1 |
| Cc1ncc(CN2CCCC(C(=O)Nc3ccc(-c4cccc(F)c4)cc3)C2)s1 (centres unmarked) | 1.64 |
| CCCOC(=S)NC(=O)c1sc2ccccc2c1Cl | 12.3 |

| Structure (SMILES) | hERG current change (%, negative = inhibition) at 10uM [%] |
| --- | --- |
| O=C1COc2ccc(S(=O)(=O)CCC(=O)N3CCN(c4cccc(C(F)(F)F)c4)CC3)cc2N1 | -46.3 |
| COc1cc(Cl)c(S(=O)(=O)NCCCn2ccnc2)cc1Cl | 3.34 |
| CC(=O)c1ccc(N2CCN(CC(O)COC(c3ccccc3)c3ccccc3)CC2)cc1 (centres unmarked) | -66.5 |
| O=C(CCn1c(=O)oc2ccccc21)NCCCN1CCN(c2ccc(F)cc2)CC1 | -66.2 |
| CCOc1ccc(C(C)=O)cc1CSc1nnc(-c2ccncc2)n1CCOC | -0.498 |
| CCOC(=O)CSc1nnc(NC(=O)c2cc([N+](=O)[O-])cc([N+](=O)[O-])c2)s1 | -8.83 |
| CCc1ccccc1NC(=O)CC(NCc1ccccc1)C(=O)O (centres unmarked) | 22.5 |
| COc1ccc(N2CSC3=C(C#N)C(c4ccc(OC)c(OC)c4)CC(=O)N3C2)c(OC)c1 (centres unmarked) | -47.5 |
| COCCn1c(SC(C)C(=O)NCC2CCCO2)nc2sc3c(c2c1=O)CCC3 (centres unmarked) | -8.18 |
| CC1CCCC(NC(=O)CCNC(=O)c2ccc(Br)cc2)C1C (centres unmarked) | -0.231 |
| Cc1cc(Nc2ccc([N+](=O)[O-])cc2)c2ccccc2n1 | -20 |
| Cc1c(C(=O)NCc2ccco2)oc2ccccc12 | -6.97 |
| CCCOc1ccc(N2C(=O)CC(N(CCc3ccccc3)C(=O)c3ccccc3)C2=O)cc1 (centres unmarked) | 10.8 |
| O=C(NCCS(=O)(=O)N1CCN(c2ccccc2F)CC1)c1ccc(Br)o1 | -6.39 |
| CC(C)CN(C(=O)COC(=O)Cc1ccc(Cl)cc1)c1c(N)n(Cc2ccccc2)c(=O)[nH]c1=O | 5.02 |
| Cc1cccc(CN2C(=O)[C@H]3Cc4c([nH]c5ccccc45)C(C)(C)N3C2=O)c1 | -1.56 |
| O=[N+]([O-])c1ccc(N2CCCCCC2)c([N+](=O)[O-])c1 | 3.24 |
| CSc1ccc(CN(C)CC(=O)N(C)CC(=O)Nc2ccccc2Br)cc1 | -56.9 |
| Cc1ccccc1NC(=O)NCCCN1CCN(c2ccccc2)CC1 | -50.7 |
| COc1cc(-c2c(-c3cc(OC)c(OC)c(OC)c3)noc2C)ccc1F | 13.6 |
| COc1ccccc1NC(=O)C[n+]1ccccc1C.[Cl-] | 15.3 |
| CC(C)(C)c1ccc(/C=N/OCC(=O)NCc2ccc(F)cc2)cc1 | -2.59 |

| Structure (SMILES) | hERG current change (%, negative = inhibition) at 10uM [%] |
| --- | --- |
| Cc1cnc(C(=O)N2CCc3c([nH]c4ccccc34)C2c2ccc(F)cc2)cn1 (centres unmarked) | -39.8 |
| CCOc1cc(CN2CCCCCC2)ccc1OC | -3.28 |
| CC(C)(O)C#Cc1ccc(CN2CCC(n3nccc3NC(=O)C3CC3)CC2)cc1 | -19 |
| Cc1cc(C)n(C(=O)CSc2nc3ccccc3o2)n1 | 19.3 |
| CSCCC(NS(=O)(=O)c1ccccc1F)C(=O)Nc1ccncc1 (centres unmarked) | -10.8 |
| COc1ccc(CN2CCN(C3CCC3)CC2CCO)c(C)c1C (centres unmarked) | 0.432 |
| O=C(Nc1sc2c(c1C(=O)O)CCCCC2)c1cccnc1 | 16.7 |
| Nc1nc(NCCCN2CCOCC2)nc(Nc2ccc(F)cc2)c1[N+](=O)[O-] | -58.6 |
| CCOc1ccccc1NC(=O)CSc1nnnn1Cc1ccccc1 | -40.5 |
| C=CCn1c(COc2ccc(F)cc2)nnc1SCC(=O)N1CC(=O)Nc2ccccc21 | -33 |
| Cc1nn(Cc2ccccc2)c(C)c1NC(=O)CCC(=O)O | 2.81 |
| CCOc1cccc(=O)c2c(C)n(-c3ccc(C(=O)O)cc3)c(C)c12 | 32 |
| O=C(CSc1nc(C(F)(F)F)cc(=O)[nH]1)Nc1nccs1 | 18.5 |
| CC(C)Cc1nc(N2CCN(C(=O)C(C)C)CC2)c(C#N)c2c1CCC2 | -27.2 |
| CC[n+]1c(/C=C/C=C/N(C(C)=O)c2ccccc2)sc2ccccc21.[I-] | -69.8 |
| CCN(CC(=O)NCCc1ccc(S(N)(=O)=O)cc1)Cc1nc2cc(OC)c(OC)cc2c(=O)[nH]1 | 0.804 |
| COc1ccccc1CNC(=O)C1CCN(S(=O)(=O)c2ccc(-n3cnnn3)cc2)CC1 | -66.9 |
| COc1ccc(C(=O)CC(=O)C(=O)NCCc2cccc(C)c2)cc1 | 7.31 |
| CCOC(=O)c1c(C)[nH]c(C)c1C(=O)COC(=O)c1cccc(S(=O)(=O)NC)c1 | -7.56 |
| CC1CCC(C(C)C)C(OC(=O)COC(=O)c2ccc(=O)[nH]c2)C1 (centres unmarked) | -8.28 |
